Assay [1] is described as follows: qHTS of pediatric cancer cell lines to identify multiple opportunities for drug repurposing: Confirmatory screen for NB1643 cells (AID 1347109). Note: nearly all actives have a fitted effect of over 45% in size. Note: potency is the fitted concentration of half-maximal effect. The method in brief: (§1)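 Viability after 48 h compound treatment at 37C, 500-1,000 cells/well, read as ATP luminescence with CellTiter-Glo. Primary screens used 11-point (MIPE, 0.78 nM-46 µM) or 8-point (NPC, 0.59 nM-46 µM) final concentrations; follow-up screens used 11-point dilutions.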
(In qHTS, concentration-response curves come from the screen itself.)

A short description of assay [2]: qHTS of pediatric cancer cell lines to identify multiple opportunities for drug repurposing: Confirmatory screen for SK-N-MC cells (AID 1347111).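 Note: cells exposed to compound for 48 h before the readout; nearly all actives have a fitted effect of over 70% in size.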 Note: potency is the fitted concentration of half-maximal effect. The method, boiled down: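 SK-N-MC cells at 500-1,000 cells/well in growth media were pre-incubated 5 h, then exposed to compounds at 11-point dilutions for 48 h at 37 degrees C, 5% CO2. Viability was read as CellTiter-Glo luminescence.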

Assay [3] can be described thus: qHTS of pediatric cancer cell lines to identify multiple opportunities for drug repurposing: Confirmatory screen for BT-12 cells (AID 1347112). Note: nearly all actives have a fitted effect of over 55% in size. Note: potency is the fitted concentration of half-maximal effect. The method, boiled down:
as §1

Assay [4] in a line: qHTS of pediatric cancer cell lines to identify multiple opportunities for drug repurposing: Confirmatory screen for TC32 cells (AID 1347118). Note: nearly all actives have a fitted effect of over 65% in size. Note: potency is the fitted concentration of half-maximal effect. The method, boiled down: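 TC32 cells, 500-1,000/well in growth medium, compound-treated 48 h at 37 °C; viability from CellTiter-Glo luminescence. Primary screen: MIPE 11-point (0.78 nM–46 µM final), NPC 8-point (0.59 nM–46 µM final); confirmatory at 11-point dilutions.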

The nature of assay [5]: qHTS of pediatric cancer cell lines to identify multiple opportunities for drug repurposing: Confirmatory screen for MG 63 (6-TG R) cells (AID 1347119). Note: nearly all actives have a fitted effect of over 55% in size. Note: potency is the fitted concentration of half-maximal effect. The method, boiled down:
as §1

Assay [6] can be described thus: qHTS of pediatric cancer cell lines to identify multiple opportunities for drug repurposing: Confirmatory screen for control Hh wild type fibroblast cells (AID 1347121). Note: nearly all actives have a fitted effect of over 70% in size. The method in brief:
as §1

A short description of assay [7]: qHTS of pediatric cancer cell lines to identify multiple opportunities for drug repurposing: Confirmatory screen for Rh41 cells (AID 1347123).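 Note: 48 h compound exposure; nearly all actives have a fitted effect of over 60% in size.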 Note: potency is the fitted concentration of half-maximal effect. The method, boiled down:
as §1

The nature of assay [8]: qHTS of pediatric cancer cell lines to identify multiple opportunities for drug repurposing: Confirmatory screen for SK-N-SH cells (AID 1347129). Note: nearly all actives have a fitted effect of over 60% in size. Note: potency is the fitted concentration of half-maximal effect. The method in brief: as §1
A short description of assay [9]: qHTS of pediatric cancer cell lines to identify multiple opportunities for drug repurposing: Confirmatory screen for NB-EBc1 cells (AID 1347115). Note: nearly all actives have a fitted effect of over 45% in size. The method, boiled down: as §1
The nature of assay [10]: qHTS of pediatric cancer cell lines to identify multiple opportunities for drug repurposing: Confirmatory screen for Rh18 cells (AID 1347125). Note: nearly all actives have a fitted effect of over 55% in size. The method in brief:
as §1

A short description of assay [11]: qHTS of pediatric cancer cell lines to identify multiple opportunities for drug repurposing: Confirmatory screen for Saos-2 cells (AID 1347127). Note: nearly all actives have a fitted effect of over 60% in size. Note: potency is the fitted concentration of half-maximal effect. The method, boiled down: as §1
The nature of assay [12]: qHTS of pediatric cancer cell lines to identify multiple opportunities for drug repurposing: Confirmatory screen for BT-37 cells (AID 1347117). Note: nearly all actives have a fitted effect of over 55% in size. Note: potency is the fitted concentration of half-maximal effect. The method in brief: as §1
Assay [13] in a line: qHTS of pediatric cancer cell lines to identify multiple opportunities for drug repurposing: Confirmatory screen for OHS-50 cells (AID 1347128). Note: potency is the fitted concentration of half-maximal effect. The method in brief: as §1
The nature of assay [14]: qHTS of pediatric cancer cell lines to identify multiple opportunities for drug repurposing: Confirmatory screen for A673 cells (AID 1347110). Note: nearly all actives have a fitted effect of over 65% in size. Note: potency is the fitted concentration of half-maximal effect. The method in brief:
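qHTS titration format: primary MIPE 0.78 nM-46 µM (11 pts), NPC 0.59 nM-46 µM; confirmation 11 pts. 48 h, CTG luminescence.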

Assay [15] is described as follows: qHTS of pediatric cancer cell lines to identify multiple opportunities for drug repurposing: Confirmatory screen for RD cells (AID 1347124).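 Note: cells exposed to compound for 48 h before viability readout; nearly all actives have a fitted effect of over 65% in size.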 Note: potency is the fitted concentration of half-maximal effect. The method, boiled down:
as §1

Assay [16] is described as follows: qHTS of pediatric cancer cell lines to identify multiple opportunities for drug repurposing: Confirmatory screen for Rh30 cells (AID 1347126). Note: nearly all actives have a fitted effect of over 55% in size. Note: potency is the fitted concentration of half-maximal effect. The method, boiled down: as §1
The target in assay [17] is Furin (Homo sapiens) (UniProt P09958). Put plainly: Furin counterscreen qHTS for Zika virus inhibitors (AID 1347149).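 Note: purified recombinant full-length human furin enzyme at 5 nM; fluorescence gain from furin cutting a BOC-RVRR-AMC peptide substrate over 15 min; top concentration of the series differs between compounds; nearly all actives have a fitted effect of over 70% in size.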 The method, boiled down:
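Counterscreen measures cleavage of 2 microM BOC-RVRR-AMC, below its ~15 microM Km, by 5 nM full-length human furin at pH 7.0 after a 15-min compound preincubation. Inhibition derives from the 15-min fluorescence increase at 37C.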

Assay [18] can be described thus: qHTS of pediatric cancer cell lines to identify multiple opportunities for drug repurposing: Confirmatory screen for U-2 OS cells (AID 1347122). Note: nearly all actives have a fitted effect of over 65% in size. The method in brief:
as §1

Assay [19] can be described thus: qHTS of pediatric cancer cell lines to identify multiple opportunities for drug repurposing: Confirmatory screen for DAOY cells (AID 1347114). Note: nearly all actives have a fitted effect of over 65% in size. Note: potency is the fitted concentration of half-maximal effect. The method in brief: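 Viability measured as metabolically active cells via CellTiter-Glo luminescence following 48 hours of compound exposure, 11-point dilutions in confirmatory testing. 500-1,000 cells/well plated 5 hours before dosing; controls were DMSO and 2.3 µM bortezomib.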

The record followed here is PubChem BioAssay (NCATS).

The structures appear in SMILES notation. Results filed as inconclusive are left out. Activity calls are given as the source filed them. Calls come from the whole dose curve; as a rule, active = well fitted curve in the direction sought with a large enough effect; inconclusive = small, poorly fitted or top-dose-only effect, or another doubt; inactive = no such curve, though single readings can be large; an effect the other way counts as inactive or inconclusive.

Sequence of Furin (Homo sapiens) (P09958 whole entry, looked up): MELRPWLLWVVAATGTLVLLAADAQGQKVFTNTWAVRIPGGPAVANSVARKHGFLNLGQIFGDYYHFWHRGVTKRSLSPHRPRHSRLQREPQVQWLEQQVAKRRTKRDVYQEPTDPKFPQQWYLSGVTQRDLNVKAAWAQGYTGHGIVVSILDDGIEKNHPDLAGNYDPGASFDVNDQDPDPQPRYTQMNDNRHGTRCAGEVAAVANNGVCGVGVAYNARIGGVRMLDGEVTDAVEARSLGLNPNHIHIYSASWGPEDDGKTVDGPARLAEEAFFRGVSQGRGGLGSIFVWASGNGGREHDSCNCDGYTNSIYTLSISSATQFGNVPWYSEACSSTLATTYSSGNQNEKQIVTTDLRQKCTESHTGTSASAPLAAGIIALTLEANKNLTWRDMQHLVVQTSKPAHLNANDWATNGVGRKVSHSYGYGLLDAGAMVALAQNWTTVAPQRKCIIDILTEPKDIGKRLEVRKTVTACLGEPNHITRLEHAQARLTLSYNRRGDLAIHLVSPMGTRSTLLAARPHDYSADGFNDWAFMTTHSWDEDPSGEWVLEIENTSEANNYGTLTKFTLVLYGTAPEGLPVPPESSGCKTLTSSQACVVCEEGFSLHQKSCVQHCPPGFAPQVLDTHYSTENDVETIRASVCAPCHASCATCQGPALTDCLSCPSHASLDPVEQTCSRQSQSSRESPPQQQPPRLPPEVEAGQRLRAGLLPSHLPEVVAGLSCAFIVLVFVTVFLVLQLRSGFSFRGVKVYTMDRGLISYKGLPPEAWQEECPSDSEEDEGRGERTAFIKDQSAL

As to `CCC(C)SSc1ncc[nH]1` (configuration not stated), the Potency in assay [1] is 18.5 µM (active); in [2], 8.27 µM (active); in [3], 23.3 µM (active); in [4], 13.1 µM (active); in [5] it was 20.8 µM (active); in assay [7] it was 9.27 µM (active). In addition, the Potency in assay [8] is 16.6 µM (active). Further, the Potency result in assay [6] is “inactive”.

`CC(C)C[C@@H](C(=O)N[C@H](C(=O)OC1CCCC1)c1ccccc1)[C@H](O)C(=O)NO`: the Potency was 20.8 µM (active) in assay [1]; 20.8 µM (active) in assay [2]; 23.3 µM (active) in assay [4]; 20.8 µM (active) in [5]; 11.7 µM (active) in assay [7]; 5.85 µM (active) in assay [11]. The Potency entry in assay [3], in assay [9], in assay [6] and in assay [10] was “inactive” throughout.

For `CCCCn1c(=O)n(Cc2ccccc2F)c(=O)c2[nH]c(Cc3ccc(NC(C)=O)cc3)nc21`, the Potency entry in [1], in assay [3], in assay [9], in assay [12], in [5] and in assay [6] was “inactive” throughout. The Potency result in assay [10], in [11], in [13] and in assay [8] was “inactive” in each case.

Turning to `O=C1Nc2ccc(I)cc2C1=Cc1cc(Br)c(O)c(Br)c1`, the Potency in assay [14] was 11.7 µM (active); in assay [16], 1.17 µM (active). Besides, the Potency result in [2], in assay [3], in [9], in assay [12], in [5] and in [7] was “inactive” in each case. Also, the Potency result in [15], in assay [10], in assay [11], in assay [8] and in assay [17] was “inactive” each time.

For `CCC[C@H](N[C@@H](C)C(=O)N1[C@@H]2CCCC[C@H]2C[C@H]1C(=O)O)C(=O)OCC`, the Potency result in assay [1], in [2], in assay [3], in assay [9], in assay [12] and in assay [4] was “inactive” throughout. Moreover, the Potency entry in assay [5], in assay [6], in assay [18], in assay [7], in assay [15] and in [8] was “inactive” in each case.

Turning to `Cc1cc(CS(=O)(=O)c2ccccc2)cc(OCc2ccc(CN3CCC[C@H]3CO)cc2)c1`, the Potency result in assay [1], in assay [9], in [6], in [15], in assay [16] and in assay [11] was “inactive” each time. For the same compound, the Potency in assay [7] was 16.5 µM (active).

For the compound `O=C(CC12CC3CC(CC(C3)C1)C2)Nc1cccc2nc(NCCNCCO)ccc12`, the Potency result in [1], in assay [9], in assay [5], in assay [6], in assay [10] and in [8] was “inactive” in each case. For the same compound, the Potency in assay [2] is 23.3 µM (active); in assay [4], 18.5 µM (active); in [7], 13.1 µM (active).

`CC1CNc2c(cccc2S(=O)(=O)N[C@@H](CCCN=C(N)N)C(=O)N2CC[C@@H](C)C[C@@H]2C(=O)O)C1` (some centres not stated): the Potency result in assay [14], in [3], in assay [9], in [12], in assay [5] and in [6] was “inactive” throughout. For the same compound, the Potency result in assay [18], in assay [7], in assay [10], in assay [13] and in [8] was “inactive” each time. Also, the Potency in assay [2] and in assay [16] was 20.8 µM (active) each time.

For the compound `Cc1csc(-c2nnc(Nc3ccc(Oc4ncccc4-c4ccnc(N)n4)cc3)c3ccccc23)c1`, the Potency was 9.27 µM (active) in [14], 0.0261 µM (active) in assay [2], 23.3 µM (active) in assay [19] and 6.62 µM (active) in [8]. Also, the Potency entry in assay [6], in assay [15], in [10], in assay [16] and in assay [13] was “inactive” in each case.

Turning to `CCCC1OC2C[C@@H]3[C@H]4CCC5=CC(=O)C=C[C@]5(C)[C@H]4C(O)C[C@]3(C)[C@]2(C(=O)CO)O1` (some centres not stated), the Potency result in [14], in assay [3], in assay [9], in assay [5], in assay [6] and in assay [13] was “inactive” in each case. Further, the Potency entry in assay [8] is “inactive”. Also, in [2], the Potency was 26.1 µM (active).

As for `CCN(CCO)CCCOc1ccc2c(Nc3cc(CC(=O)Nc4cccc(F)c4)[nH]n3)ncnc2c1`, the figures for the Potency in [14], in assay [2] and in assay [4] were 10.4 µM (active), 0.104 µM (active) and 0.0414 µM (active), respectively. Moreover, the Potency result in assay [3], in [9], in assay [6], in [18], in assay [15] and in assay [10] was “inactive” throughout. Further, the Potency entry in [16] and in [11] was “inactive” in each case.

For the compound `COc1cc2nccc(Oc3ccc(NC(=O)Nc4cc(C)on4)c(Cl)c3)c2cc1OC`, the Potency is 18.5 µM (active) in assay [14], 16.5 µM (active) in assay [2], 18.5 µM (active) in [4] and 9.35 µM (active) in [8]. In addition, in [6], the Potency entry is “inactive”.

As to `OCCn1cc(-c2ccc3c(c2)CCC3=NO)c(-c2ccncc2)n1`, the Potency result in assay [1], in assay [3], in [19], in assay [9], in assay [12] and in assay [4] was “inactive” each time. Moreover, the Potency result in assay [5], in [6], in assay [10], in [13] and in assay [8] was “inactive” each time. Besides, in assay [15], the Potency is 8.51 µM (active).

In the case of `COc1cc(CNC(=O)CCCCC=CC(C)C)ccc1O`, the Potency result in assay [1], in assay [3], in [9], in assay [12], in assay [5] and in assay [6] was “inactive” throughout. Moreover, the Potency result in assay [15], in assay [10], in assay [16], in assay [11] and in assay [13] was “inactive” each time. In addition, the Potency in assay [4] is 3.29 µM (active).

As to `COC(=O)Nc1ccc(-c2nc(N3CCOCC3)c3cnn(C4CCN(C(=O)OC)CC4)c3n2)cc1`, the Potency in [14] is 2.93 µM (active); in assay [2], 4.65 µM (active); in assay [12] it was 3.69 µM (active); in [4] it was 3.69 µM (active); in assay [5], 1.31 µM (active); in assay [7], 2.61 µM (active). Further, the Potency in assay [13] was 16.5 µM (active); in assay [8], 4.18 µM (active).
